What all share (conditions): mRNA level, 48 h; actives raise or lower the signal
Read-out in assay [1]: Early growth response protein 1 (EGR1) transcription factor, EGR1 (gene 1958)
As to the kind of experiment: LTEA_HepaRG_EGR1: Life Technologies and Expression Analysis (LTEA) Assay for Early growth response protein 1 (EGR1) transcription factor using HepaRG (AID 2283490). Put shortly:
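Differentiated human HepaRG cells in serum-free induction medium were exposed in duplicate for 48 h to eight concentrations (top 100 uM, half-log steps) in 0.5% DMSO. EGR1 mRNA was quantified by qRT-PCR, normalized to ACTB, GAPDH and POLR2A, and fitted bidirectionally versus DMSO.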

Read-out in assay [2]: Ezrin (EZR), EZR (gene 7430)
The experiment in a line: LTEA_HepaRG_EZR: Life Technologies and Expression Analysis (LTEA) Assay for Ezrin (EZR) using HepaRG (AID 2283491). Summed up:
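Read-out is EZR transcript level by qRT-PCR, normalized to three housekeeping genes and fitted bidirectionally against the DMSO control. Human HepaRG cells received test chemicals for 48 h at eight half-log concentrations up to 100 uM in 0.5% DMSO.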

Read-out in assay [3]: Cytochrome P450 3A7 (Homo sapiens) (UniProt P24462)
As to the kind of experiment: LTEA_HepaRG_CYP3A7: Life Technologies and Expression Analysis (LTEA) Assay for CYP3A7 using HepaRG (AID 2283492). Summed up:
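Human HepaRG liver cells, 48 h post-plating, switched to serum-free induction medium and exposed in duplicate for 48 h. Dosing: 100 uM top, half-log dilutions, 8 points, 0.5% DMSO vehicle. Read-out: CYP3A7 mRNA, gain or loss fitted against DMSO baseline.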

Read-out in assay [4]: CYP3A5 (gene 1577)
As to the kind of experiment: LTEA_HepaRG_CYP3A5: Life Technologies and Expression Analysis (LTEA) Assay for CYP3A5 using HepaRG (AID 2283493). Summed up:
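HepaRG plated 48 h, switched to serum-free induction medium, chemicals added 48 h (max 100 uM, half-log, 0.5% DMSO). RNA isolated; CYP3A5 by TaqMan qRT-PCR. Gain/loss vs DMSO.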

Read-out in assay [5]: Fatty Acid-Binding Protein 1 (FABP1), FABP1 (gene 2168)
As to the kind of experiment: LTEA_HepaRG_FABP1: Life Technologies and Expression Analysis (LTEA) Assay for Fatty Acid-Binding Protein 1 (FABP1) using HepaRG (AID 2283494). Put shortly: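 Differentiated human HepaRG cells were exposed in duplicate for 48 h in serum-free induction medium to 8-point half-log concentration series topping at 100 uM in 0.5% DMSO. FABP1 mRNA measured by TaqMan qRT-PCR, normalized to ACTB/GAPDH/POLR2A; bidirectional fit versus DMSO.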

Read-out in assay [6]: Cytochrome P450 4A22 (Homo sapiens) (UniProt Q5TCH4)
The experiment in a line: LTEA_HepaRG_CYP4A22: Life Technologies and Expression Analysis (LTEA) Assay for Cytochrome P450 4A22 (CYP4A22) using HepaRG (AID 2283495). Summed up: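 Readout is CYP4A22 transcript induction or loss, quantified by qRT-PCR and normalized to ACTB, GAPDH and POLR2A. Human HepaRG cells receive test chemicals for 48 h at eight half-log concentrations from 100 uM in 0.5% DMSO.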

Read-out in assay [7]: Cytochrome P450 7A1 (Homo sapiens) (UniProt P22680)
As to the kind of experiment: LTEA_HepaRG_CYP7A1: Life Technologies and Expression Analysis (LTEA) Assay for Cytochrome P450 7A1 (CYP7A1) using HepaRG (AID 2283496). Put shortly: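 HepaRG cells plated 48 h, then switched to serum-free induction medium and exposed in duplicate for 48 h to 8-point half-log series from 100 uM in 0.5% DMSO. CYP7A1 mRNA by qRT-PCR (TaqMan), normalized to ACTB/GAPDH/POLR2A; bidirectional fit versus DMSO.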

Read-out in assay [8]: Glutathione S-Transferase (GSTA2), GSTA2 (gene 2939)
The experiment in a line: LTEA_HepaRG_GSTA2: Life Technologies and Expression Analysis (LTEA) Assay for Glutathione S-Transferase (GSTA2) using HepaRG (AID 2283497). Summed up: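 Human HepaRG cells, plated 48 h, then exposed in serum-free induction medium for 48 h to eight half-log concentrations up to 100 uM in 0.5% DMSO, duplicate. GSTA2 mRNA by qRT-PCR, normalized to ACTB/GAPDH/POLR2A; bidirectional fit versus DMSO.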

Read-out in assay [9]: Glutamate-cysteine ligase catalytic (GCLC), GCLC (gene 2729)
As to the kind of experiment: LTEA_HepaRG_GCLC: Life Technologies and Expression Analysis (LTEA) Assay for Glutamate-cysteine ligase catalytic (GCLC) using HepaRG (AID 2283498). Summed up:
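Differentiated human HepaRG cells, plated 48 h then switched to serum-free induction medium, were exposed in duplicate for 48 h to 8 half-log concentrations topping at 100 uM in 0.5% DMSO. GCLC mRNA was quantified by qRT-PCR against ACTB, GAPDH and POLR2A.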

Read-out in assay [10]: growth arrest and DNA damage 45 (GADD45G), GADD45G (gene 10912)
As to the kind of experiment: LTEA_HepaRG_GADD45G: Life Technologies and Expression Analysis (LTEA) Assay for growth arrest and DNA damage 45 (GADD45G) using HepaRG (AID 2283499). Summed up: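 Gain or loss of GADD45G mRNA, quantified by TaqMan qRT-PCR against three housekeeping genes, is fitted in both directions relative to 0.5% DMSO. Human HepaRG cultures receive test chemical for 48 h at up to 100 uM.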

Read-out in assay [11]: Glutamate-cysteine ligase regulatory (GCLM), GCLM (gene 2730)
The experiment in a line: LTEA_HepaRG_GCLM: Life Technologies and Expression Analysis (LTEA) Assay for Glutamate-cysteine ligase regulatory (GCLM) using HepaRG (AID 2283500). Summed up:
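Cells were plated, cultured 48 h, switched to serum-free induction medium, then dosed in duplicate for 48 h at eight half-log concentrations up to 100 uM. RNA was then profiled by qRT-PCR; gain or loss versus DMSO was fitted.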

Read-out in assay [12]: Glutathione S-transferase M3 (GSTM3), GSTM3 (gene 2947)
The experiment in a line: LTEA_HepaRG_GSTM3: Life Technologies and Expression Analysis (LTEA) Assay for Glutathione S-transferase M3 (GSTM3) using HepaRG (AID 2283501). Put shortly:
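HepaRG, plated 48 h, then serum-free induction medium; test chemical 48 h, duplicate; 100 uM top, half-log x8, 0.5% DMSO. Read-out: GSTM3 mRNA (TaqMan qRT-PCR, Fluidigm array). Bidirectional fit vs DMSO.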

Read-out in assay [13]: Hypoxia-inducible factor 1-alpha (Homo sapiens) (UniProt Q16665)
As to the kind of experiment: LTEA_HepaRG_HIF1A: Life Technologies and Expression Analysis (LTEA) Assay for Hypoxia-inducible factor 1 (HIF1A) Trancription factor using HepaRG (AID 2283503). Put shortly:
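Differentiated HepaRG cells in serum-free induction medium exposed 48 h, in duplicate, to 8-point half-log series from 100 uM in 0.5% DMSO. HIF1A mRNA measured by TaqMan qRT-PCR, normalized to ACTB/GAPDH/POLR2A, fitted bidirectionally versus DMSO.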

Read-out in assay [14]: 3-Hydroxy-3-Methylglutaryl-CoA Synthase 2 (HMGCS2), HMGCS2 (gene 3158)
The experiment in a line: LTEA_HepaRG_HMGCS2: Life Technologies and Expression Analysis (LTEA) Assay for 3-Hydroxy-3-Methylglutaryl-CoA Synthase 2 (HMGCS2) using HepaRG (AID 2283504). Put shortly: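 HepaRG, plated 48 h then switched to serum-free induction media; cmpd 8-pt, max 100 uM, 1/2-log, 0.5% DMSO, n=2, 48 h. HMGCS2 mRNA by Fluidigm TaqMan qRT-PCR, ACTB/GAPDH/POLR2A norm; bidirectional fit vs DMSO.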

Read-out in assay [15]: HGF (gene 3082)
As to the kind of experiment: LTEA_HepaRG_HGF: Life Technologies and Expression Analysis (LTEA) Assay for Hepatocyte Growth Facto (HGF) using HepaRG (AID 2283505). Put shortly:
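Read-out is HGF transcript level by qRT-PCR, normalized to three housekeeping genes, fitted bidirectionally against 0.5% DMSO vehicle. Human HepaRG cells received test chemicals for 48 h at up to 100 uM.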

Read-out in assay [16]: Insulin Like Growth Factor 1 (IGF1), IGF1 (gene 3479)
The experiment in a line: LTEA_HepaRG_IGF1: Life Technologies and Expression Analysis (LTEA) Assay for Insulin Like Growth Factor 1 (IGF1) using HepaRG (AID 2283506). Put shortly:
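HepaRG, plated 48 h, then switched to serum-free induction media; test chemical 8-pt half-log from 100 uM (0.5% DMSO), duplicate, 48 h. Lysis in RLT, TaqMan qRT-PCR, norm. ACTB/GAPDH/POLR2A. Bidirectional fit vs DMSO.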

Read-out in assay [17]: Intercellular Adhesion Molecule 1 (ICAM1), ICAM1 (gene 3383)
The experiment in a line: LTEA_HepaRG_ICAM1: Life Technologies and Expression Analysis (LTEA) Assay for Intercellular Adhesion Molecule 1 (ICAM1) using HepaRG (AID 2283507). Put shortly:
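Readout is qRT-PCR mRNA level, normalized to three housekeeping genes and fitted bidirectionally against 0.5% DMSO vehicle. Human HepaRG cultures received compound for 48 h, top concentration 100 uM with half-log dilutions.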

Read-out in assay [18]: Insulin-like growth factor-binding protein 1 (IGFBP1), IGFBP1 (gene 3484)
As to the kind of experiment: LTEA_HepaRG_IGFBP1: Life Technologies and Expression Analysis (LTEA) Assay for Insulin-like growth factor-binding protein 1 (IGFBP1) using HepaRG (AID 2283508). Summed up:
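Thawed HepaRG cells are plated for 48 h, switched to serum-free induction medium, then dosed in duplicate for another 48 h (100 uM top, half-log steps). Lysates in RLT go to qRT-PCR, and gain or loss of signal is fitted relative to vehicle.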

Read-out in assay [19]: Interleukin 6 (IL6), IL6 (gene 3569)
The experiment in a line: LTEA_HepaRG_IL6: Life Technologies and Expression Analysis (LTEA) Assay for Interleukin 6 (IL6) using HepaRG (AID 2283509). Put shortly: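 Differentiated human HepaRG cells, plated 48 h then switched to serum-free induction medium, were exposed in duplicate for 48 h to eight half-log concentrations up to 100 uM in 0.5% DMSO. IL6 mRNA measured by qRT-PCR, normalized to ACTB/GAPDH/POLR2A.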

Calls of active or inactive are those of the source. How the source made its calls: active means hit-call score of the fitted dose curve at least 0.9, where 1 is the maximum; inactive means score below 0.9.

Chain of Hypoxia-inducible factor 1-alpha (Homo sapiens) (Q16665 whole entry, looked up): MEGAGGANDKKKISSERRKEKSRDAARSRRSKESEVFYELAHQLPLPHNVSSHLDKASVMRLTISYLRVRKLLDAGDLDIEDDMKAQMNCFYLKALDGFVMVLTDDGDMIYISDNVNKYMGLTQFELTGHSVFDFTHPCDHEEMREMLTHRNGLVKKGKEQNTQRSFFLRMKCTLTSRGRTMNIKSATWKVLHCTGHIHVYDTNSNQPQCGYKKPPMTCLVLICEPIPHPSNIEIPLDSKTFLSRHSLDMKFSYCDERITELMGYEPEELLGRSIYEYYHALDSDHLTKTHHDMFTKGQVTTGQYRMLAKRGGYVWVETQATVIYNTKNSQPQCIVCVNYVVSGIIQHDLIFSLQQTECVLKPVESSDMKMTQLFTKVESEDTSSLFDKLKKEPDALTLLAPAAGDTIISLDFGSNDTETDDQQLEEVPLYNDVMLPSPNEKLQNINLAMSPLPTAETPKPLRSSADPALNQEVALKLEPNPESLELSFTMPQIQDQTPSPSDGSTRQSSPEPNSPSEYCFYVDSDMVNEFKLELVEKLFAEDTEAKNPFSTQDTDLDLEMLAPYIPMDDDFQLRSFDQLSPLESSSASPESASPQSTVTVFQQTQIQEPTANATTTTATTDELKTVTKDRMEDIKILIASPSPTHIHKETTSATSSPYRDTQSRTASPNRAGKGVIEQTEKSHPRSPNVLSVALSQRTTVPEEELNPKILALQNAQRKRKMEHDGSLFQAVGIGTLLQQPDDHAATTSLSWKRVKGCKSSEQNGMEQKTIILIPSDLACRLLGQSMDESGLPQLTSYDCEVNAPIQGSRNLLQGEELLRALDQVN
Chain of Cytochrome P450 3A7 (Homo sapiens) (P24462 whole entry, looked up): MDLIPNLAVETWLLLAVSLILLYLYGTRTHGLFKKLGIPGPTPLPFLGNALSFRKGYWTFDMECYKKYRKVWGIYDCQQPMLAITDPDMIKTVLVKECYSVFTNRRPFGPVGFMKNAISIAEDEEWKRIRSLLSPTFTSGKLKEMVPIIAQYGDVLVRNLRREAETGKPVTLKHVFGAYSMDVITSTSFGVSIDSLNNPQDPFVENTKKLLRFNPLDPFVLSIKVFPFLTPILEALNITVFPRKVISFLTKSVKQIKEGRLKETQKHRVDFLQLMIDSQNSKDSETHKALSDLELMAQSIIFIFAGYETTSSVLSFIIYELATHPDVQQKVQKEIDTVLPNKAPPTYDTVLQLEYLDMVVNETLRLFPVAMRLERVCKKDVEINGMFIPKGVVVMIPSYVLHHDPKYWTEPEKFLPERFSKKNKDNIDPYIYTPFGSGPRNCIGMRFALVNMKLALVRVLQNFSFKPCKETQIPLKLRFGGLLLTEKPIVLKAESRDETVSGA

What is called AC50 is the concentration giving half of the maximal activity seen. With `CCOP(=S)(OCC)Oc1nc(Cl)n(C(C)C)n1`, the compound was classed as inactive in assay [1], in assay [2], in assay [3], in assay [4], in assay [5] and in assay [8]. In addition, the outcome in assay [9], in [10], in assay [11], in [12], in assay [13] and in assay [15] was inactive. Also, the result in assay [17] and in [19] was inactive. The concentration at half-maximal activity (AC50) was 35.9 µM (active) in assay [6]; 2.01 µM (active) in [7]; 17.2 µM (active) in assay [14]; 18.9 µM (active) in assay [16]; 1.57 µM (active) in [18].
As to `CC1(C)C(C(=O)OC(C#N)c2cccc(Oc3ccccc3)c2)C1(C)C` (configuration not stated), the result in [1], in assay [2], in [3], in assay [4], in [5] and in [6] was inactive. Also, the result in assay [7], in assay [8], in [9], in assay [10], in [11] and in assay [12] was inactive. For the same compound, the result in assay [13], in assay [14], in assay [15], in [16], in assay [17] and in assay [18] was inactive. Moreover, the outcome in [19] was inactive.
On to `CCOC(=O)C(C)OC(=O)c1cc(Oc2ccc(C(F)(F)F)cc2Cl)ccc1[N+](=O)[O-]` (configuration not stated), for which the AC50 in assay [1] was 18.7 µM (active); in assay [3] it was 5.9 µM (active); in [4], 27.5 µM (active); in [5] it was 14.5 µM (active); in assay [6], 0.414 µM (active); in [7], 50 µM (active). The AC50 in [8] was 84.3 µM (active); in assay [10] it was 3.82 µM (active); in [14], 1.38 µM (active); in assay [16], 21 µM (active); in [19] it was 9.92 µM (active). In addition, the compound was called inactive in assay [2], in [9], in [11], in assay [12], in assay [13] and in assay [15]. Further, the result in [17] and in [18] was inactive.

For the origin of these results see PubChem BioAssay (EPA / NIEHS).
